The record followed here is publication PMC4336329 (PLoS ONE, 2015).

Among all 310,000 compounds or so, about 14,000 (4.5%) showed an effect of 50% or more. The effect is printed as a negative number. The full list was thinned out, with strong results kept by preference.
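Note: peak tail current of the secondary pulse compared with the same well before compound.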

Sequence of human ether-à-go-go-related gene (hERG) potassium channel (Q12809 whole entry, looked up): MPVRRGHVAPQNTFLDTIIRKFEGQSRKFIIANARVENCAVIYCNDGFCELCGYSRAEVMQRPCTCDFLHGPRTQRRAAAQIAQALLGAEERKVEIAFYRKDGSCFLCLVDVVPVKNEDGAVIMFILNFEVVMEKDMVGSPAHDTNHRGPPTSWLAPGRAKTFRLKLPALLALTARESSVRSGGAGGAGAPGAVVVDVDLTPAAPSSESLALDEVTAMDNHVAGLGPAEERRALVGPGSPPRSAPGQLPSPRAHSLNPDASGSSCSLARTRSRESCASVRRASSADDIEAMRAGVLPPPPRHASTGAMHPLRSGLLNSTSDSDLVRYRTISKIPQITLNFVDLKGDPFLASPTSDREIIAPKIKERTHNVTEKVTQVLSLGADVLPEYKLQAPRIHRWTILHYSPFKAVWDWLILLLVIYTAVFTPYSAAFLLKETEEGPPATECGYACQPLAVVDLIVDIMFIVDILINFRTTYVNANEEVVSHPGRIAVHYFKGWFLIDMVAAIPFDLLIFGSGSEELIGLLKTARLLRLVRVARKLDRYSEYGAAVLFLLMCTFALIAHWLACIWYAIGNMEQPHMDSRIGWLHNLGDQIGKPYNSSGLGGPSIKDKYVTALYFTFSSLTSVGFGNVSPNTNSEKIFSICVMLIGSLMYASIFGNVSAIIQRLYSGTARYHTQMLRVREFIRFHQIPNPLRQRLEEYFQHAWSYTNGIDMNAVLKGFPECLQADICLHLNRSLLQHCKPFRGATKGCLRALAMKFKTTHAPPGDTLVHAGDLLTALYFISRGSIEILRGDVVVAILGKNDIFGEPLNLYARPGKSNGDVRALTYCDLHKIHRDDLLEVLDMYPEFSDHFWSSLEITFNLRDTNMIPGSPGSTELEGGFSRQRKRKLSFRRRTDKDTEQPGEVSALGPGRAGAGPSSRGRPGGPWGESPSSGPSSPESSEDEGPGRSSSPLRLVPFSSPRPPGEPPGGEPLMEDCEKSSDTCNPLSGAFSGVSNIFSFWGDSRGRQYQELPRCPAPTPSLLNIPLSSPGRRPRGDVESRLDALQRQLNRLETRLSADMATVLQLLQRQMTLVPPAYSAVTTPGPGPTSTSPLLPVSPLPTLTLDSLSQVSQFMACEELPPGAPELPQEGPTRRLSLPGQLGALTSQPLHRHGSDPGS

This assay has as its target human ether-à-go-go-related gene (hERG) potassium channel (human, UniProt Q12809). The assay is described as follows: primary screen, population patch clamp on CHO cells stably expressing hERG; higher = less effect of the substance.
For `COc1cccc(-c2nc(-c3ccccc3)no2)c1`, the “hERG current change (%, negative = inhibition) at 10uM” value is on record as 1.72%. With `COC(=O)c1nnn(CC(=O)NC(=O)Nc2cccc(Cl)c2C)c1C(=O)OC`, the “hERG current change (%, negative = inhibition) at 10uM” value is recorded as -0.536%. As for `COc1ccccc1C(C#N)N1N=C(C)CC1c1ccccc1` (stereo not drawn), the “hERG current change (%, negative = inhibition) at 10uM” value is recorded as 1.69%. Turning to `Br.CCCCCCCCCn1c2c(c(=N)c3c1CCC3)CCC2`, the “hERG current change (%, negative = inhibition) at 10uM” value is reported as -74.1%. With `O=C1CC(N2CCN(C3CCc4ccccc4C3)CC2)C(=O)N1c1ccccc1` (stereo not drawn), the “hERG current change (%, negative = inhibition) at 10uM” value was -64.6%.

Turning to `O=C(c1cc(S(=O)(=O)N2CCOCC2)ccc1Cl)N1CCC(Cc2ccccc2)CC1`, the “hERG current change (%, negative = inhibition) at 10uM” value came out at -15.9%. `Cl.O=C(NCCCn1ccnc1)c1ccc(F)cc1`: the “hERG current change (%, negative = inhibition) at 10uM” value was -2.81%.

Consider `O=C(C1CCN(c2nc(-c3ccccc3)nc3c2CCC3)CC1)N1CCC(O)CC1`, for which the “hERG current change (%, negative = inhibition) at 10uM” value is given as -33.4%.

For `CCOC(=O)C(C)Sc1nc2c(c(=O)[nH]c(=O)n2C)n1CCc1ccccc1` (stereo not drawn), the “hERG current change (%, negative = inhibition) at 10uM” value is reported as -49.8%. The value for `Nn1c(SCC(=O)Nc2c(F)cc(F)cc2Br)nnc1C1CCCCC1` was 3.21%; that for `COc1cc(Cl)c(C)cc1NC(=O)CN1CCCCCC1` was -0.067%; that for `CCOc1cc(/C=N/NC(=O)c2ccc(O)cc2)ccc1Oc1nc(Cl)ncc1F` was -7.77%. As for `CCOc1ccc(CN2CCN(Cc3ccon3)CC2CCO)cc1` (stereo not drawn), the “hERG current change (%, negative = inhibition) at 10uM” value was -62.8%. For `CCc1ccc(NC2CC(=O)N(CCc3ccc(OC)c(OC)c3)C2=O)cc1` (stereo not drawn), the “hERG current change (%, negative = inhibition) at 10uM” value is listed as -13.4%.

Consider `COc1ccc(OC)c(NC(=O)Cn2cnc3c(cnn3-c3ccccc3)c2=O)c1`, for which the “hERG current change (%, negative = inhibition) at 10uM” value turned out to be -12.8%.

In the case of `Cc1ccc(NC(=O)C(=O)NCCN2CCN(C(=O)C(c3ccccc3)c3ccccc3)CC2)cc1`, the “hERG current change (%, negative = inhibition) at 10uM” value is -9.93%. In the case of `Cc1ccc2nc(-c3ccncc3)c(NC3CCCC3)n2c1` it was -54.2%; in that of `Cc1cc(C)n2nc(C(=O)OCCOc3ccc(Br)cc3)nc2n1`, -55.3%. Take `COc1ccc(Cc2nnc(N)s2)cc1`: the “hERG current change (%, negative = inhibition) at 10uM” value was 15.3%. Turning to `O=C(CCC1CCCN(Cc2cccc3c2OCO3)C1)NCc1ccc(F)c(F)c1` (stereo not drawn), the “hERG current change (%, negative = inhibition) at 10uM” value was -74.4%.

As for `O=C(NCCO)c1cc2ccccc2c(=O)s1`, the “hERG current change (%, negative = inhibition) at 10uM” value is listed as 6.96%. As to `Cc1cccc2cc(CN(CCN(C)C)C(=S)Nc3ccccc3)c(=O)[nH]c12`, the “hERG current change (%, negative = inhibition) at 10uM” value is listed as -24%. The value for `O=C(Nc1ccc(N2CCCCC2)cc1)c1cc(S(=O)(=O)N2CCOCC2)ccc1F` was -9.76%.

In the case of `Cc1ccc(S(=O)(=O)N2CCN(CC(=O)N/N=C/c3ccccc3OCC(=O)O)CC2)cc1`, the “hERG current change (%, negative = inhibition) at 10uM” value was 10.5%. With `O=C(COC(=O)c1ccc(F)cc1F)NCCC1=CCCCC1`, the “hERG current change (%, negative = inhibition) at 10uM” value was 10.6%. The value for `C=CCn1c(SCC(=O)N2CCN(CCO)CC2)nc2sc3c(c2c1=O)CCC3` was -20.9%. As to `CC(C)NS(=O)(=O)c1ccc(NCCCn2ccnc2)c([N+](=O)[O-])c1`, the “hERG current change (%, negative = inhibition) at 10uM” value is listed as -1.68%. `Cc1ccc(NC(=O)c2sc3nc4c(c(-c5ccco5)c3c2N)CCC4)cc1`: the “hERG current change (%, negative = inhibition) at 10uM” value is 11.6%. `CCCN(CCC)CC(O)CN(c1cc([N+](=O)[O-])ccc1OC)S(=O)(=O)c1ccccc1.Cl` (stereo not drawn): the “hERG current change (%, negative = inhibition) at 10uM” value is recorded as -60.4%. Regarding `Cn1c(CCC(=O)Nc2cc(S(C)(=O)=O)ccc2Cl)nc2cc(S(=O)(=O)N3CCOCC3)ccc21`, the “hERG current change (%, negative = inhibition) at 10uM” value was determined as -25.4%. For the molecule `O=C(CSc1nc2ccccc2o1)NC(=O)NCc1ccccc1`, the “hERG current change (%, negative = inhibition) at 10uM” value is listed as 8.99%. The value for `O=C1C=C(c2ccccc2)CC(/C=C/c2ccccc2)C1` (stereo not drawn) was -2.91%; that for `O=c1[nH]c(N/N=C/c2ccccc2)nc2ccccc12` was -14.9%. The value for `COc1ccc(S(=O)(=O)N(C)CC(=O)NCc2cccnc2)cc1` was -31.8%; that for `Nn1c(COc2ccccc2F)nnc1SCC(=O)NC1CCS(=O)(=O)C1` (stereo not drawn) was -7.72%.

With `NNC(=O)c1cccc(S(=O)(=O)Nc2cccc(C(F)(F)F)c2)c1`, the “hERG current change (%, negative = inhibition) at 10uM” value is on record as 1.4%. `CC(=O)n1cc(/C=C2/N=C(c3ccccc3)OC2=O)c2ccccc21`: the “hERG current change (%, negative = inhibition) at 10uM” value is 7.37%. With `Cc1nc(N2CCN(Cc3ccccc3)CC2)c(C#N)c2c1COC(C)(C)C2`, the “hERG current change (%, negative = inhibition) at 10uM” value is given as -5.21%. With `O=[N+]([O-])c1ccc(N/N=C/c2cccc(O)c2O)c(S(=O)(=O)N2CCOCC2)c1`, the “hERG current change (%, negative = inhibition) at 10uM” value is given as -5.8%.

`COc1ccccc1Nc1nc(N)nc(CSC(=S)N2CCN(c3ccccc3)CC2)n1`: the “hERG current change (%, negative = inhibition) at 10uM” value is 6.86%. Consider `Cc1ccc(N2C(=O)CC(N3CCN(C4CCc5ccccc5C4)CC3)C2=O)cc1` (stereo not drawn), for which the “hERG current change (%, negative = inhibition) at 10uM” value is -75.1%. Take `CC1CC(C)CN(S(=O)(=O)c2ccc(NC(=S)NC(=O)c3ccccc3)cc2)C1` (stereo not drawn): the “hERG current change (%, negative = inhibition) at 10uM” value is listed as 8.01%. Take `O=C(N=C1c2ccccc2CN1c1ccccc1)c1cccc([N+](=O)[O-])c1`: the “hERG current change (%, negative = inhibition) at 10uM” value is listed as -1.72%.

In the case of `COc1ccc(C(=O)Oc2cc(N)n(S(=O)(=O)c3ccccc3)n2)cc1`, the “hERG current change (%, negative = inhibition) at 10uM” value was determined as -7.73%. On to `COc1cc(N=CC2=C(O)c3ccccc3C2=O)cc(OC)c1`, for which the “hERG current change (%, negative = inhibition) at 10uM” value is on record as 8.36%.
